# Paper PMC7862700, “An all-to-all approach to the identification of sequence-specific readers for epigenetic DNA modifications on cytosine”
# Columns and labels:
# Assay in all cases: DAPPL (digital affinity profiling via proximity ligation, sequencing); 10 mM Tris-HCl pH 7.5, 50 mM NaCl, 1 mM DTT, 4% glycerol, room temperature, 30 min; GST-TFs on glutathione beads, 16-mer random dsDNA library, 0.1% formaldehyde crosslink after washing; high values mean tight binding
# [1] = biological target: T1, FLI1 (Homo sapiens, UniProt Q01543 1-452); conditions: protein: recombinant; tags: N-terminal GST; dsDNA, one strand shown
# T1 sequence: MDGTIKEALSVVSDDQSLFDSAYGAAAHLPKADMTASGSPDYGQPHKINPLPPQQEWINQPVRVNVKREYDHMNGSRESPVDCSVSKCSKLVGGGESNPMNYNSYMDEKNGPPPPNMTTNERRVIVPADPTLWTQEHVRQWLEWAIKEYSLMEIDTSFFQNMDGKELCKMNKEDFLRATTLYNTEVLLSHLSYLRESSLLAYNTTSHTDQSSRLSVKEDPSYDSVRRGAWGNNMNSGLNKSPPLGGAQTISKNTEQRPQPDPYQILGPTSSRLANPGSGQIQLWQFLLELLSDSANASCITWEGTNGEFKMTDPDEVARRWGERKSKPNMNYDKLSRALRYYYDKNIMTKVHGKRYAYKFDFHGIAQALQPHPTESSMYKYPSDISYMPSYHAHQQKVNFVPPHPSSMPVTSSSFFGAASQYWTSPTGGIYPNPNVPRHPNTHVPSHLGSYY
# Summary of the method: (§1)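 After expression in yeast as GST fusions, human transcription factors were bound to glutathione beads, DNA-barcoded and mixed with a tag-only sample. The pools were incubated with 200 nmole of a 16-mer random double-stranded DNA library in Tris/NaCl/DTT/glycerol buffer (30 min, room temperature), washed and crosslinked with 0.1% formaldehyde. Proximity ligation with BsaI/T4 ligase ran for 1 h at 37 °C, before PCR amplification and sequencing on an Illumina NextSeq500. Binding signal is a hexamer's read frequency for a factor divided by its frequency for the tag-only sample.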
# [2] = biological target: T2, ELK1 (Homo sapiens, UniProt P19419 1-428); conditions: protein: recombinant; tags: N-terminal GST; dsDNA, one strand shown
# T2 sequence: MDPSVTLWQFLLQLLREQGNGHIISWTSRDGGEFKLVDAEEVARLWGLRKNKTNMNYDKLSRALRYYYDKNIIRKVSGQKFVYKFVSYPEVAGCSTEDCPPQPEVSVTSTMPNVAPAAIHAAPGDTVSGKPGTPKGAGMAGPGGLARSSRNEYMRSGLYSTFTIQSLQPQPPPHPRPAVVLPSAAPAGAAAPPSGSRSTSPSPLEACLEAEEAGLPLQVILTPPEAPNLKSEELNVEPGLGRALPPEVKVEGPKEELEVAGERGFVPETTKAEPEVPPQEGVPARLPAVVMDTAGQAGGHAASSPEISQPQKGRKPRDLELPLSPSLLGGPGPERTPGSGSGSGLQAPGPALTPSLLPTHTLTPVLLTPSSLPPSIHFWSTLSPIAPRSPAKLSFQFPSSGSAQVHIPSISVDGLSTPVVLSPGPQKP
# Summary of the method: as §1
# [3] = biological target: T3, GABPA (Homo sapiens, UniProt Q06546 1-454); conditions: protein: recombinant; tags: N-terminal GST; dsDNA, one strand shown
# T3 sequence: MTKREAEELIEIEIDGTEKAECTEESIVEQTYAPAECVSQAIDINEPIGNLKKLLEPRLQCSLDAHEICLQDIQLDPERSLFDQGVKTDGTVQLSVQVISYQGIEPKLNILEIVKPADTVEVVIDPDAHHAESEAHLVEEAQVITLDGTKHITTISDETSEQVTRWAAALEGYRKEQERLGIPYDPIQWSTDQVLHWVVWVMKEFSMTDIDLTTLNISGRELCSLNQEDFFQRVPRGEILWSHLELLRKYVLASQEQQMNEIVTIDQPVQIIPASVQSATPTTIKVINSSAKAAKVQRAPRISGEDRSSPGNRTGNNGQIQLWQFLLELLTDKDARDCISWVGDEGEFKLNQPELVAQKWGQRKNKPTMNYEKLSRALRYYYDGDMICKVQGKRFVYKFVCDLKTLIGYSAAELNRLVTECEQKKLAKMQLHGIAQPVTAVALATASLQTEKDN
# Summary of the method: as §1
# [4] = biological target: ELF1 (Homo sapiens, UniProt P32519 1-619); conditions: protein: recombinant; tags: N-terminal GST; dsDNA, one strand shown
# ELF1, sequence (P32519 whole entry): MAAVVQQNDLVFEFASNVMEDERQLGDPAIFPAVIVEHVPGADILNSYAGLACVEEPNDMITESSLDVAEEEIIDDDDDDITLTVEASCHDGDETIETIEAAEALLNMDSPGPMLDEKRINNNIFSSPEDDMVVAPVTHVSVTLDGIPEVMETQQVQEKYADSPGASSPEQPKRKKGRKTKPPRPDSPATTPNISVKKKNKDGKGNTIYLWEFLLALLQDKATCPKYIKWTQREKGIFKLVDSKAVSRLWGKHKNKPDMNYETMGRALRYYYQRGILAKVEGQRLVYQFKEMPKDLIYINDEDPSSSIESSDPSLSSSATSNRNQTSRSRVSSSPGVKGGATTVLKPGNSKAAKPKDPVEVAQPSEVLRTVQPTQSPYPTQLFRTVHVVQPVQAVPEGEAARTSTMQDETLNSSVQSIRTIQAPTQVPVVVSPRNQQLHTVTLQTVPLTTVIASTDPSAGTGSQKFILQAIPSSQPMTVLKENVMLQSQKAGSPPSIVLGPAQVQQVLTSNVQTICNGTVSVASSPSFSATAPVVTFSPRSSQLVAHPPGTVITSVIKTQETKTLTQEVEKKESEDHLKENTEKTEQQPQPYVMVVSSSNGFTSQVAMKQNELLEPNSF
# Summary of the method: as §1
# [5] = biological target: T4, EHF (Homo sapiens, UniProt Q9NZC4 1-300); conditions: protein: recombinant; tags: N-terminal GST; dsDNA, one strand shown
# T4 sequence: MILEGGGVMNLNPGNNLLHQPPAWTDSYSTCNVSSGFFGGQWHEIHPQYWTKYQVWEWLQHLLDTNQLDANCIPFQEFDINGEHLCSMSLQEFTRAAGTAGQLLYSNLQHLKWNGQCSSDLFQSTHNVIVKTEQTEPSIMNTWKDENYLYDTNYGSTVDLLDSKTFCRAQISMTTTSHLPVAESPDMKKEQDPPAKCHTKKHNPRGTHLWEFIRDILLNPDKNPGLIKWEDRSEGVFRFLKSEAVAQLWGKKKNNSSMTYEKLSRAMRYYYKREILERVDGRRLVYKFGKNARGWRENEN
# Summary of the method: as §1
# [6] = biological target: SPI1 (Homo sapiens, UniProt P17947 1-270); conditions: protein: recombinant; tags: N-terminal GST; dsDNA, one strand shown
# Summary of the method: as §1
# [7] = biological target: SPIB (Homo sapiens, UniProt Q01892 1-262); conditions: protein: recombinant; tags: N-terminal GST; dsDNA, one strand shown
# SPIB, sequence (Q01892 whole entry): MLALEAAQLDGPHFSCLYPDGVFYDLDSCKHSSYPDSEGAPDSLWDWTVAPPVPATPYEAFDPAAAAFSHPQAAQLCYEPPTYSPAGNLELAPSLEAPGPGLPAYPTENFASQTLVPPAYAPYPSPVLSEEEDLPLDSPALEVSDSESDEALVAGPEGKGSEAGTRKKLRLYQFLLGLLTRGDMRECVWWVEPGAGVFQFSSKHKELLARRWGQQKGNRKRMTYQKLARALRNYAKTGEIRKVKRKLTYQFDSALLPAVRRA
# Summary of the method: as §1
# [8] = biological target: T5, ELK3 (Homo sapiens, UniProt P41970 1-407); conditions: protein: recombinant; tags: N-terminal GST; dsDNA, one strand shown
# T5 sequence: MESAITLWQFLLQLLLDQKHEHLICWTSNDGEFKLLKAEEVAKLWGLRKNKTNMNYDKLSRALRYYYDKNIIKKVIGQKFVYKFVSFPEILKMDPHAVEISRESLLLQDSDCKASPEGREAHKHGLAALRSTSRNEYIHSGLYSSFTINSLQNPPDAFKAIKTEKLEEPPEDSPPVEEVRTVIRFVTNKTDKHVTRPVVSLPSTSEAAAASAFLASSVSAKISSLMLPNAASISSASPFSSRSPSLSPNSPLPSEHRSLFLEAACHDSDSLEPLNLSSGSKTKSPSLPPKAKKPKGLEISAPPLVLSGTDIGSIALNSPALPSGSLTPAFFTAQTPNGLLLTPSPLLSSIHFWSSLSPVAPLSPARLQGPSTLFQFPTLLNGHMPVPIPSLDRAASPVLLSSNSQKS
# Summary of the method: as §1
# [9] = biological target: T6, FEV (Homo sapiens, UniProt Q99581 1-238); conditions: protein: recombinant; tags: N-terminal GST; dsDNA, one strand shown
# T6 sequence: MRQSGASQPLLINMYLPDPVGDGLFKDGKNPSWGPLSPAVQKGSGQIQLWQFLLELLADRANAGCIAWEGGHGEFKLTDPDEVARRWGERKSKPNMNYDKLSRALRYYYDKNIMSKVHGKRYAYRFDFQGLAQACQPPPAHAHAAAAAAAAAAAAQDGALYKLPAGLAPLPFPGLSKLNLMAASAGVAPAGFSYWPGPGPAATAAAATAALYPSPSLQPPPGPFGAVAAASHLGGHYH
# Summary of the method: as §1
# [10] = biological target: ETV5 (Homo sapiens, UniProt P41161 1-510); conditions: protein: recombinant; tags: N-terminal GST; dsDNA, one strand shown
# ETV5, sequence (P41161 whole entry): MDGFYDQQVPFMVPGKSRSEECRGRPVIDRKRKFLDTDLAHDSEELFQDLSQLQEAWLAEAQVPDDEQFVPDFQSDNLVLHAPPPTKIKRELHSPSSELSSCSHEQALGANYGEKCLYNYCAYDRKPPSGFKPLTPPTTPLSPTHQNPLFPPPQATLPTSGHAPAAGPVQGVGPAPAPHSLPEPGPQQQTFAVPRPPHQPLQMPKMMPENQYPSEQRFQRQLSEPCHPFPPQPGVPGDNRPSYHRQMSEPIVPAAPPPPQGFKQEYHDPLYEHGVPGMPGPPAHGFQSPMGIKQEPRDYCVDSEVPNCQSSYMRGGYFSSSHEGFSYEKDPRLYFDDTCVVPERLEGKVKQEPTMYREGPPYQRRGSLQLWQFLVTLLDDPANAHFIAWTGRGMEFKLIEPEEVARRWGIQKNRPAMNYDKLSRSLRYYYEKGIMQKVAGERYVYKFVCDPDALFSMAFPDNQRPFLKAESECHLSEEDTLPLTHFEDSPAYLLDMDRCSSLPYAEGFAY
# Summary of the method: as §1
# [11] = biological target: HSF1 (Homo sapiens, UniProt Q00613 1-529); conditions: protein: recombinant; tags: N-terminal GST; chain copies: 3; dsDNA, one strand shown
# HSF1, sequence (Q00613 whole entry): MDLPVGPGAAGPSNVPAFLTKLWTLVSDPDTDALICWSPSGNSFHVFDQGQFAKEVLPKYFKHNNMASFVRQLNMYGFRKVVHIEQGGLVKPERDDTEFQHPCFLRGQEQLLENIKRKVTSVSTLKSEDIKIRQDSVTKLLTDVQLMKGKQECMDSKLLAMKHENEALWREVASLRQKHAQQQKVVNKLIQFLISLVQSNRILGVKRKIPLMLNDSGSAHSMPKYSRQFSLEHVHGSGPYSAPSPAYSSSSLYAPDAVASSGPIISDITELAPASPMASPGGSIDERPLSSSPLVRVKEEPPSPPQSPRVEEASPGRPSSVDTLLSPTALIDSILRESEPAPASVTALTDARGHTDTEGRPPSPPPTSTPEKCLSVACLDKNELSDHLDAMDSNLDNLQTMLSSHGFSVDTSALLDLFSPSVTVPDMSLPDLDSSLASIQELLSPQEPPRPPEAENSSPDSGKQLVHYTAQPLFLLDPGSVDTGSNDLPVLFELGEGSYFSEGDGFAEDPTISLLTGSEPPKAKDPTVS
# Summary of the method: as §1
# [12] = biological target: T7, SPIC (Homo sapiens, UniProt Q8N5J4 1-248); conditions: protein: recombinant; tags: N-terminal GST; dsDNA, one strand shown
# T7 sequence: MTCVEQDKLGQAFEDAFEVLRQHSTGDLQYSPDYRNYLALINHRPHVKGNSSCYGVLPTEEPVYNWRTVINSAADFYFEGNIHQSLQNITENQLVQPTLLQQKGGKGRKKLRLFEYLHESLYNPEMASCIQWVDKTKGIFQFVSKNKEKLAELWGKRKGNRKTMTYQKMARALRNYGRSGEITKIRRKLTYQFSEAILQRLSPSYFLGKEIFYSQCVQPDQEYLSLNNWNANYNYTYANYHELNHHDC
# Summary of the method: as §1
# [13] = biological target: ELF4 (Homo sapiens, UniProt Q99607 1-663); conditions: protein: recombinant; tags: N-terminal GST; dsDNA, one strand shown
# ELF4, sequence (Q99607 whole entry): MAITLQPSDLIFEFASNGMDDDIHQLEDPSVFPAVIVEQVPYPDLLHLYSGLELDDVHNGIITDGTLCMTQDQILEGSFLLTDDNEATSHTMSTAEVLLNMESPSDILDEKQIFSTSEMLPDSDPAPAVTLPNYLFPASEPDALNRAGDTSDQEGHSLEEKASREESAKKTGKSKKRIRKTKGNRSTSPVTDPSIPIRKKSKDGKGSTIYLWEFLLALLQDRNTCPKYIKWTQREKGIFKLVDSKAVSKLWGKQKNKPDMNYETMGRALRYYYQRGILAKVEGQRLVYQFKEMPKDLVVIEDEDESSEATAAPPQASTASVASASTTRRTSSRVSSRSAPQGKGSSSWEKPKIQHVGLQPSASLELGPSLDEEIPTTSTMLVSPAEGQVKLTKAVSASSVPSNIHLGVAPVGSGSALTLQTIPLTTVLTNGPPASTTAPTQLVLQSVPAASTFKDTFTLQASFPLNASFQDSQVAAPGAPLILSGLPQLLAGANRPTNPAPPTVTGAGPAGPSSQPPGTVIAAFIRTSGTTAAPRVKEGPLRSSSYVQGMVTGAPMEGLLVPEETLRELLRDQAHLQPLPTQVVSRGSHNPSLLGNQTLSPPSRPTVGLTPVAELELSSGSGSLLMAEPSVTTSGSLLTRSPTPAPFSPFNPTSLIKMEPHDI
# Summary of the method: as §1
# [14] = biological target: T8, ELK4 (Homo sapiens, UniProt P28324-2 1-405); conditions: protein: recombinant; tags: N-terminal GST; dsDNA, one strand shown
# T8 sequence: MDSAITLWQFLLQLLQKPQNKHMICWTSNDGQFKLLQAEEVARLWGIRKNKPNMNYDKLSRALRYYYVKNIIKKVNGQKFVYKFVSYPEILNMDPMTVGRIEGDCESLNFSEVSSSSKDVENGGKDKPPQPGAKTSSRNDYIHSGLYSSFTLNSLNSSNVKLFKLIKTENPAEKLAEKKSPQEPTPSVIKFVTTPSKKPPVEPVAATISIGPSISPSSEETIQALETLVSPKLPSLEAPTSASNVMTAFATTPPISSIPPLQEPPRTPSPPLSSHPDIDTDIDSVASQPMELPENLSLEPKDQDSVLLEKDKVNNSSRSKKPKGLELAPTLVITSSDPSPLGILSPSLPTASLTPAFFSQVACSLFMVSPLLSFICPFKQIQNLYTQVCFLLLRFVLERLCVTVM
# Summary of the method: as §1
# [15] = biological target: CRX (Homo sapiens, UniProt O43186 1-299); conditions: protein: recombinant; tags: N-terminal GST; dsDNA, one strand shown
# CRX, sequence (O43186 whole entry): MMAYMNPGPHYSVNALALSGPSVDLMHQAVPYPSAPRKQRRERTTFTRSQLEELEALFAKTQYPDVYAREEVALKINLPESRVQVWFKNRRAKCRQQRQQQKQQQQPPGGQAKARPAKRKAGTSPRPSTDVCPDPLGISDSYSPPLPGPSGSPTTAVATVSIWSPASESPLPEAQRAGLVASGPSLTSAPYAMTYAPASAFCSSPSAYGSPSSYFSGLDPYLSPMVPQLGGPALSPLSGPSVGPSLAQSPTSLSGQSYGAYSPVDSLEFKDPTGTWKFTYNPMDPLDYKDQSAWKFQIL
# Summary of the method: as §1
# [16] = biological target: ETV1 (Homo sapiens, UniProt P50549 1-477); conditions: protein: recombinant; tags: N-terminal GST; dsDNA, one strand shown
# ETV1, sequence (P50549 whole entry): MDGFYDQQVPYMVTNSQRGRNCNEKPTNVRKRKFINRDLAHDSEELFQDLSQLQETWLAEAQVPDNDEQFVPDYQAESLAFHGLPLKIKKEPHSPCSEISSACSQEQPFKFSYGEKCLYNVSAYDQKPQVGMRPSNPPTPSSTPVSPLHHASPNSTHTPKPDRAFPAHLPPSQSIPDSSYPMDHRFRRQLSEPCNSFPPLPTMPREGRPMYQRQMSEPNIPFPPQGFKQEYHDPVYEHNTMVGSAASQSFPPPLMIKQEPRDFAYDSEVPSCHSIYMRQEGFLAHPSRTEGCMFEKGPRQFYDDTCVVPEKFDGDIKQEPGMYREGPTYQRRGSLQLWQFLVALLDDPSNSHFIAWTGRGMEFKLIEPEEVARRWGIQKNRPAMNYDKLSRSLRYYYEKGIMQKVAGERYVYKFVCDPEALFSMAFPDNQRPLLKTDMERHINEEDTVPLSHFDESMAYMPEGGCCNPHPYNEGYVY
# Summary of the method: as §1
sequence,measurement,setting,value
TGATCG,binding signal,[1],"1 fold enrichment (6-mer frequency, TF over GST control)"
same,binding signal,[2],"1 fold enrichment (6-mer frequency, TF over GST control)"
same,binding signal,[3],"1.03 fold enrichment (6-mer frequency, TF over GST control)"
same,binding signal,[4],"1.03 fold enrichment (6-mer frequency, TF over GST control)"
same,binding signal,[5],"1.13 fold enrichment (6-mer frequency, TF over GST control)"
same,binding signal,[6],"1.03 fold enrichment (6-mer frequency, TF over GST control)"
same,binding signal,[7],"1.12 fold enrichment (6-mer frequency, TF over GST control)"
same,binding signal,[8],"1.17 fold enrichment (6-mer frequency, TF over GST control)"
same,binding signal,[9],"1.01 fold enrichment (6-mer frequency, TF over GST control)"
same,binding signal,[10],"1.03 fold enrichment (6-mer frequency, TF over GST control)"
same,binding signal,[11],"1.18 fold enrichment (6-mer frequency, TF over GST control)"
same,binding signal,[12],"1.11 fold enrichment (6-mer frequency, TF over GST control)"
same,binding signal,[13],"1.05 fold enrichment (6-mer frequency, TF over GST control)"
same,binding signal,[14],"1.13 fold enrichment (6-mer frequency, TF over GST control)"
same,binding signal,[15],"1.21 fold enrichment (6-mer frequency, TF over GST control)"
same,binding signal,[16],"1.09 fold enrichment (6-mer frequency, TF over GST control)"
